# Most compounds without a hit are left out; they make up all but 3.5% or so of the library.
# ERa coact inh: blocks coactivator binding to human estrogen receptor alpha; P03372; inhibition, % at 25.6 µM; actives 1.7% (n = 86,000); TR-FRET ER-alpha LBD / SRC-1 peptide, estradiol-bound; in the data active = inhibition above about 50%;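 also: 0% = receptor plus peptide control and 100% = peptide only without receptor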
# Target sequence (P03372 whole entry, looked up, the tested form may be a part): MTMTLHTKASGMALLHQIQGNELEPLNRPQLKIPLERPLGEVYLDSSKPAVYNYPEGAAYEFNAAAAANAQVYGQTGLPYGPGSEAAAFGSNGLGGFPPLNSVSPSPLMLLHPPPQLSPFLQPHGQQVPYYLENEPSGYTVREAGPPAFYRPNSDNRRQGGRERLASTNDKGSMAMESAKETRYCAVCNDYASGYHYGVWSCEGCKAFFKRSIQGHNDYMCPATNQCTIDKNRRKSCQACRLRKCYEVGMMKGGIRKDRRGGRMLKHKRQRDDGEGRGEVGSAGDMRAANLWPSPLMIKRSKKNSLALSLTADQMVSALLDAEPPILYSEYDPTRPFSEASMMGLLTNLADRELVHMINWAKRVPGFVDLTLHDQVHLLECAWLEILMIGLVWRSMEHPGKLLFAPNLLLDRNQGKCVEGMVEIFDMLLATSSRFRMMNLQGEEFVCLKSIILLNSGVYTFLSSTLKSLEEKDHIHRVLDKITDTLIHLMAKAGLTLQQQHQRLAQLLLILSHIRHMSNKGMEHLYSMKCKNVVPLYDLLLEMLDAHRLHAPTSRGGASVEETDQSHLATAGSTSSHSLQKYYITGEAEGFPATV
# Smad3 inh: inhibitors of human Smad3 transcription factor binding. P84022. TR-FRET Smad3/Dy647-FoxH1 peptide binding, europium anti-His. inhibition, % at 25 µM. actives 0.29% (n = 88,000). AID 630;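 active = compounds that reduce the energy-transfer binding signal between the protein and its labelled peptide by more than half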;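 also: 0% = Smad3 plus labelled peptide maximal FRET and 100% = peptide-only background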
# MT1-MMP txn act: MT1-MMP promoter transcription activation. HT1080 MT1-MMP promoter luciferase reporter, luminescence, overnight; stronger effect = higher value. activation factor at 10 µM. actives 0.16% (n = 86,000). AID 750;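 active = activation factor of at least 2 for MT1-MMP transcription at 10 µM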
# ERa SRC1 pot: ER-alpha (human) coactivator binding potentiation; P03372; TR-FRET ERalpha-LBD/SRC-Cy5 coactivator binding, 2 h; 100 = basal binding, no effect; coactivator binding (% of control), % at 25.6 µM; actives 1.3% (n = 86,000); AID 639; in the data active = activity above about 200%;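 also: binding measured in presence of low estradiol as agonist stimulus; 0% = peptide alone without receptor and 100% = receptor with peptide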
# MMP-13 inhibitor: MMP13 (human) collagenase inhibition | P45452 | inhibition, % at 4 µM | AID 570 | actives 0.07% (n = 65,000) | MMP-13 fTHP FRET cleavage, Mca fluorescence;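 active = inhibition above the mean of compound-free control plate wells plus 3 SD, cut at about 14% in these data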;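 also: 0% = DMSO wells and 100% = wells with reference MMP-13 inhibitor after basal subtraction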
# ERb coact inh: blocks coactivator binding to human estrogen receptor beta; actives 1.3% (n = 86,000); TR-FRET ER-beta LBD / SRC1-Cy5 peptide binding; receptor agonist-loaded with 1 µM estradiol; inhibition, % at 25.6 µM; Q92731; AID 633;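 active = compounds whose percent inhibition of the receptor-coactivator binding signal exceeds about 50% in the single-dose screen, limit read from the data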;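 also: 0% = receptor plus peptide wells without compound and 100% = peptide-only wells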
# Active calls of the source: *; i = inactive; nt = no result given; [ ] = dose if it differs, or a comment.
SMILES,ERa coact inh,Smad3 inh,MT1-MMP txn act,ERa SRC1 pot,MMP-13 inhibitor,ERb coact inh
O=C(Nc1ccc(Cc2ccncc2)cc1)C1CCC(N2C(=O)C3CC=CCC3C2=O)CC1 (centres undefined),55*,56*,1.2,64,nt,53*
N#CC(C(=O)Nc1ccccc1)=C1CCCCC1,-1,-4,1.2,90,7,74*
Clc1ccc(C2=CSC3=NCCN23)cc1Cl,nt,nt,1.3,nt,9,nt
Cc1ccc(-c2nnc3n2N=C(c2ccc(Br)cc2)CS3)cc1,66*,9,1.2,95,0,30
CCOc1ccc2[nH]cc(C(=O)O)c(=O)c2c1,-14,7,1.1,112,3,8
N#Cc1cc2c(=O)n3ccccc3nc2n(CC2CCCO2)c1=N (centres undefined),16,-2,1.4,88,nt,37
O=C1c2ccccc2C(=O)C1c1ccc2ccccc2n1,52*[fluorescence artefact?],33,0.2,217*[fluorescence artefact?],7,34
COc1cc(C)c(Cl)c(C)c1S(=O)(=O)NCc1ccc2c(c1)OCO2,-5,-1,1.1,101,4,-2
O=C(Cn1ncn2c(cc3ccccc32)c1=O)NCc1ccco1,57*[fluorescence artefact?],8,1.3,95,-10,38
Nc1nnc(CCN2C(=O)CSC2=O)s1,2,16,1.3,141,6,5
Cc1cc(=O)[nH]c(SCC(=O)NCCc2ccccc2)n1,5,96*,1,82,nt,7
CCCc1nn(-c2ccccc2)c2c1C(c1cccs1)C(C#N)=C(N)O2 (centres undefined),-7,-1,1.2,113,nt,1
Cc1nnc(NC(=O)CCC(=O)NCc2cccs2)s1,-5,-9,1.1,97,nt,-6
N#Cc1ccccc1NC(=O)CSc1nnc(-c2ccccc2)n1-c1ccccc1,-7,12,1.3,98,0,-1
C=CCn1c(SCC(=O)Nc2sccc2C(N)=O)nc2ccc(Cl)cc2c1=O,64*[fluorescence artefact?],10,1.1,122,nt,47
COCc1nnc(NS(=O)(=O)c2ccccc2)s1,-2,-2,1,111,0,4
COc1ccc2c(c1)c(=O)oc1cc(OCC(=O)NC3CCCCC3)ccc12,71*,-49,1,157,nt,72*
CC(=O)Nc1nc2ccc(Br)cc2s1,4,11,1.7,113,4,-1
Cc1nn(-c2ccc(Cl)cc2)c2sc(C(=O)N3CCN(C(=O)c4ccco4)CC3)cc12,-2,-6,1.1,101,-3,6
CC(C)c1nc(=S)c2ccccc2[nH]1,-2,-4,1,93,4,1
CCOC(=O)CCC(=O)Nc1ccccc1C(N)=O,53*,0,1.1,129,9,-3
CCN1CCN(C(=O)CN(c2ccc(C)cc2)S(C)(=O)=O)CC1,-1,7,nt,101,3,-10
N/C(=N\c1nc2ccccc2o1)NC(=O)c1ccccc1NC(=O)c1ccccc1,-2,6,1.2,122,-6,82*
Cc1sc2ncn(CC(=O)NCCc3ccccc3)c(=O)c2c1C,15,7,1,101,nt,18
NC(=O)C1CCN(c2nc(-c3ccccc3)nc3c2oc2ccccc23)CC1,22,-20,1,344*[fluorescence artefact?],-5,37
SMILES,ERa coact inh,Smad3 inh,MT1-MMP txn act,ERa SRC1 pot,MMP-13 inhibitor,ERb coact inh
CCOC(=O)C(Cc1ccccc1)NC(=O)CCc1c(C)nc2ncnn2c1C (centres undefined),15,-8,1.1,95,-1,5
CN(CCOc1ccc(Cl)cc1)c1ccc(S(=O)(=O)N2CCCCC2)cn1,17,13,1.2,236*[fluorescence artefact?],-1,15
O=C(Cn1c(=O)oc2cc(S(=O)(=O)N3CCCCCC3)ccc21)NC1CCCCCCC1,36,-5,1.1,202*,1,24
CCOC(=O)CC(=O)CSc1nc(N)c(C#N)c(-c2ccc(Cl)cc2)c1C#N,15,5,1.2,220*[fluorescence artefact?],0,19
CCOC(=O)c1ccc(NCc2nc3ccccc3[nH]2)cc1,-2,10,1.5,111,-5,-3
Cc1nnc(NC(=O)Cc2cccs2)s1,74*,11,1.1,50,2,73*[fluorescence artefact?]
CCOC(=O)C1C(c2cccs2)NC(=O)NC1(O)C(F)(F)F (centres undefined),-2,7,1,527*[fluorescence artefact?],-4,-1
Nc1nc2ccc(O)cc2s1,-2,-1,1.1,96,nt,7
Cc1ccccc1-n1nnnc1SCC(=O)Nc1ccc(S(=O)(=O)N2CCCC2)cc1,10,-5,1.1,85,4,13
Nc1ccn([C@H]2O[C@@H](COP(=O)(O)O)[C@H](O)[C@H]2O)c(=O)n1,nt,79*,nt,nt,nt,nt
COc1ccccc1-c1nnc2n1N=C(c1ccc(O)c(O)c1)CS2,60*[fluorescence artefact?],16,0.5,50,4,75*[fluorescence artefact?]
O=C(Cn1nnc(-c2ccccc2NC(=O)c2cccs2)n1)Nc1ccccc1,65*[fluorescence artefact?],-5,0.9,200*[fluorescence artefact?],0,57*[fluorescence artefact?]
CCOC(=O)N1CCN(C(=O)CN(c2cccc(C)c2)S(=O)(=O)c2ccccc2)CC1,5,-2,1,85,2,0
Cn1c(-c2ccc3nc(N)sc3c2)nc2cc(N)ccc21,64*[fluorescence artefact?],6,1.6,27,-41,54*[fluorescence artefact?]
Cn1c(=O)c2c(ncn2CC(O)CO)n(C)c1=O (centres undefined),-1,-3,1.1,127,-2,2
CCCCN1CC(O)=C(c2nc(-c3ccc(Cl)cc3)cs2)C1=N,64*[fluorescence artefact?],-43,1,256*[fluorescence artefact?],nt,38
N#Cc1ccc(CSc2nnc(NC(=O)C3CCCO3)s2)cc1 (centres undefined),1,5,1.2,106,-4,7
CCOC(=O)c1c(C)[nH]c(C)c1C(=O)CSc1nnc(-c2cc(OC)c(OC)c(OC)c2)o1,-42,-7,1.1,313*,2,-3
O=C1c2ccccc2S(=O)(=O)N1Cc1cccc(S(=O)(=O)N2CCOCC2)c1,-12,10,1,134,4,-8
C=CCc1ccc(OCC(O)CO)c(OC)c1 (centres undefined),0,16,1.3,116,nt,0
CCCC(=O)Nc1c(C)nn(C(=O)CCC)c1C,5,-6,1.2,278*[fluorescence artefact?],-13,3
Cc1occc1-c1nnc(SCc2cc(=O)n3cc(Br)ccc3n2)n1C,61*,8,1,121,2,53*
CN(C)Cc1cc(Cl)c(O)c(CN(C)C)c1,nt,-2,nt,nt,nt,nt
CCOC(=O)c1ccc(NC(=O)COc2cc(=O)n(CC)c3ccccc23)cc1,-66,-68,nt,890*[fluorescence artefact?],nt,-19

# Compound activity as filed in PubChem BioAssay.
